This passage reports max response and Potency results from PubChem BioAssay AID651814 (National Center for Advancing Translational Sciences (NCATS), 2012).

The structures appear in SMILES notation. Values joined by “and” are separate entries in the source; they are usually repeats but may differ in a detail not shown here. Equal values may be shown once. Among all 2,100 compounds or so, about 590 (28%) were called active. Inconclusive results (about 42%) are left out. Calls follow the shape of the dose curve; as a rule, active = well fitted inhibition curve with a large enough effect; inconclusive = small, poorly fitted or top-dose-only effect; inactive = flat fitted curve, though single readings scatter. The list shows a part of the results.
Potency is read from the fitted curve at half-maximal effect.

In this test the target is DNA dC->dU-editing enzyme APOBEC-3F (Homo sapiens) (UniProt Q8IUX4). The experiment in a line: qHTS for inhibitors of Vif-A3F interactions: Cherry picks. Also: nearly all actives have a fitted effect of over 70% in size.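 As to max response: % of control where 0% means no effect; active compounds raise eYFP fluorescence by blocking Vif-driven A3F loss.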 Conditions: HeLa A3F-eYFP + Vif (tagged APOBEC3F with the HIV-1 protein that degrades it), eYFP fluorescence, 24 h. In a few lines: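 Read-out: yellow fluorescence (ex 488 nm, em 500-530 nm) by laser-scanning cytometer after 24 h compound exposure, several concentrations, at 37 deg C. Cells: HeLa line stably co-expressing Vif and C-terminally eYFP-tagged A3F; MG132 served as positive control.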
Chain of DNA dC->dU-editing enzyme APOBEC-3F (Homo sapiens) (Q8IUX4 whole entry, looked up): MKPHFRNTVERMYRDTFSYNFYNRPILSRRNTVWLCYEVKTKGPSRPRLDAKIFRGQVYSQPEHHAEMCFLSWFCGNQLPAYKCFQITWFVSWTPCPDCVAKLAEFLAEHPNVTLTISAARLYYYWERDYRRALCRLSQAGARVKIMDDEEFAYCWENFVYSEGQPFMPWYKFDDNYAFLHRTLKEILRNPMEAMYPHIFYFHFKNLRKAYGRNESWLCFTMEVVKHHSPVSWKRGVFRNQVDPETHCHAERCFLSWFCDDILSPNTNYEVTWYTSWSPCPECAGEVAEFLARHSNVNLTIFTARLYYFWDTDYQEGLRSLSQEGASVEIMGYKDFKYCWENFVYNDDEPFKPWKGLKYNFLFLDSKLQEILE
On to `COc1ccc(C(=O)N/N=C/c2cc(Br)ccc2O)cc1OC`, for which the max response is -1.32% (inactive).

Turning to `CCCCCCc1cc2cc(-c3nnc(-c4ccccc4O)o3)c(=O)oc2cc1O`, the max response is 6.08% (inactive).

Consider `C#CCSc1nc(-c2cccs2)ccc1C#N`, for which the max response is -28.5% (inactive). Take `Cc1nc(C)c(C(=O)OCC(=O)Nc2ccccc2SCC#N)s1`: the Potency is 15.8 µM (active).

In the case of `CCN(CC)C(=O)CSC(Nc1cccc(F)c1)=C(C#N)C#N`, the max response is -4.73% (inactive).

As to `COc1cc(C(=O)NCCOc2cc(C)cc(C)c2)c(Br)c(OC)c1OC`, the max response is -22.9% (inactive).

Consider `Cc1ccc(N2C(=O)CS/C2=C(\C(Cl)=C(Cl)Cl)[N+](=O)[O-])cc1`, for which the max response was 2.65% (inactive). As for `COc1cccc(CNCCSc2nnnn2C)c1OCc1ccc(F)cc1`, the max response was -0.625% (inactive).

On to `Cc1ccc2[nH]c(C)c(/C=C/c3cc[n+](C)cc3)c2c1`, for which the Potency was 0.994 µM (active). Take `CCOc1ncccc1C(=O)OCc1ccc(C(=O)OC)cc1`: the max response is -26.7% (inactive). `O=C(NCc1cccc(F)c1)c1cccc2c1C(=O)c1ccc(N3CCCC3)cc1S2(=O)=O`: the Potency was 14 µM (active). Regarding `CN1CCc2c(sc(NC(=O)CSc3ccc(F)cc3)c2-c2nc3ccccc3s2)C1`, the Potency was 7.31 µM (active). On to `Cc1cc2nc(SCCOC(=O)Nc3cccc(Cl)c3)nc(C)c2cc1C`, for which the max response was 3.73% (inactive).

Turning to `CC[n+]1c(/C=C/Nc2ccccc2)oc2ccccc21`, the Potency is 7.31 µM (active).

With `COc1ccc(NC(=O)/C(C#N)=C/C=C/c2ccco2)cc1`, the max response is -30% (inactive). As to `C=CCSc1nnc(C)c(/C=C/Nc2ccc(Cl)cc2)n1`, the Potency is 20.6 µM (active). `COc1ccc(-c2nc3c4ccccc4ccn3c2Cc2ccsc2)cc1OC`: the max response was -2.92% (inactive). Consider `O=C(COc1ccccc1-c1ccccc1)NN=C1CCCC1`, for which the max response was -15.6% (inactive). Still for that read-out and setting: with `N#Cc1c(NC(=O)c2ccc([N+](=O)[O-])o2)sc2c1CCC2` the figure was -22.4% (inactive). On to `Cc1coc(NC(=O)CSc2nc(-c3ccncc3)cc(C(F)(F)F)c2C#N)n1`, for which the Potency is 13 µM (active). Same read-out and setting: as for `COc1cc(OC)c(/C=C/c2ccnc3ccccc23)c(OC)c1`, the figure is 14.6 µM (active). `COc1ccc(C(=O)C[n+]2cc(Br)cc3ccccc32)cc1`: the Potency was 8.2 µM (active). Same read-out and setting: as for `Cc1cc(C)cc(NC(=O)Cn2cc(C(=O)C3CCCCC3)c3ccccc32)c1`, the figure is 18.4 µM (active). Take `CC(NC(=O)c1ccc(Nc2nc3ccccc3n3nnnc23)cc1)c1ccccc1` (centres undefined): the Potency was 16.4 µM (active). On the same count and under the same terms, with `O=C(Nc1cc(Cl)ccc1-n1cncn1)c1ccc([N+](=O)[O-])s1` the figure was 15.8 µM (active). On the same count and under the same terms, with `COc1ccc2nc3ccccc3nc2c1NC(=O)c1ccc(Br)cc1` the figure was 18.4 µM (active). Take `COc1cc(/C=C2\C(=N)N3N=C(S(C)(=O)=O)SC3=NC2=O)ccc1OC(=O)c1ccco1`: the max response was 3.53% (inactive). With `COc1ccc(-n2c(O)c(/C=N/NS(=O)(=O)c3cccc([N+](=O)[O-])c3)c3ccccc3c2=O)cc1OC`, the Potency was 17.7 µM (active).

As to `Cc1ccc2nc3sc(C(=O)N4CCCc5ccccc54)c(N)c3cc2c1`, the Potency was 14 µM (active). Still for that read-out and setting: with `CC1CCN(c2ccc3c(c2)S(=O)(=O)c2cccc(C(=O)NCc4cccc(F)c4)c2C3=O)CC1` the figure was 14 µM (active). Regarding `COC(=O)C1C2CC3c4[nH]c5cc(OC)ccc5c4CCN3CC2CC(OC2CCCCO2)C1OC` (centres undefined), the max response was -12.1% (inactive). Same read-out and setting: as for `Cc1ccccc1N1C(=O)c2cccc3c(N(C)CCO)ccc(c23)C1=O`, the figure is -29.5% (inactive); as for `CCCCN1C(=O)/C(=C/C=C2\Oc3ccccc3N2CC)SC1=S`, -1.16% (inactive). `COc1ccccc1CNC(=O)c1ccc2nc3[nH]c4ccccc4c3nc2c1`: the max response is -25.8% (inactive).

Consider `CN(C)C=Nc1c(Br)cc(Br)c2nonc12`, for which the Potency is 14.6 µM (active).

Consider `CC1=C/C(=C\C=C(C#N)C#N)N(C)c2ccccc21`, for which the Potency is 2.31 µM (active). For `COc1ccc(-n2c(O)c(/C=N/NS(=O)(=O)c3ccc(C)c([N+](=O)[O-])c3)c3ccccc3c2=O)cc1OC`, the Potency was 14.6 µM (active). Consider `COc1ccc(C2=NOC(C(=O)NCc3ccc(F)cc3)C2)cc1` (centres undefined), for which the max response is -16.1% (inactive). Regarding `N#C/C(=C\c1ccc(N2CCOCC2)o1)C(=O)NC1CCCCC1`, the Potency was 15.8 µM (active). Turning to `O=C(N/N=C\C=C\c1ccc([N+](=O)[O-])o1)c1cccs1`, the Potency was 12.5 µM (active). As to `CC[n+]1ccccc1/C=C/c1ccc(N(C)C)cc1`, the Potency was 20.6 µM (active). Consider `CC[N+](C)(C(=O)O)/C(=C\c1ccccc1)c1ccnc2ccccc12` (centres undefined), for which the Potency is 20.6 µM (active). Consider `COc1cccc(N2CCN(Cc3nc4scc(-c5ccccc5)c4c(=O)[nH]3)CC2)c1`, for which the Potency is 17.7 µM (active). Still for that read-out and setting: with `CC(C)CC[n+]1ccccc1/C=C/c1ccc(N(C)C)cc1` the figure was 20.6 µM (active). For `COc1ccc2cc(C(=O)C3CCCN(Cc4ccccn4)C3)ccc2c1` (centres undefined), the max response is 1.49% (inactive). With `Cn1cc(C2=C(c3ccc(Cl)cc3Cl)C(=O)NC2=O)c2ccccc21`, the Potency was 2.91 µM (active) and 14.6 µM (active). For `N#C/C(=C\c1ccccc1[N+](=O)[O-])C(=O)NCc1ccccc1`, the max response was -6.74% (inactive). Regarding `Cn1cc(/C=C2\SC(=O)N(c3ccccc3)C2=O)c2ccccc21`, the max response is -28.8% (inactive). Regarding `N#C/C(=C/c1ccc(N2CCCCC2)o1)c1cccc(F)c1`, the Potency is 5.17 µM (active). Regarding `COc1ccc2c(c1)c(/C=C/c1cc[n+](C)cc1)cn2C`, the Potency was 2.23 µM (active).

Take `CCc1ccc(C2=NN(S(C)(=O)=O)C(c3cccs3)C2)cc1` (centres undefined): the Potency is 15.8 µM (active). Same read-out and setting: as for `N#Cc1c(C(F)(F)F)cc(-c2cccs2)nc1SCC(=O)Nc1cccc(C(F)(F)F)c1`, the figure is 18.4 µM (active).

Consider `NC(=S)N/N=C/c1cccc(O)c1O`, for which the max response was -21% (inactive). For `Cc1cc(-n2c(C)cc(C(=O)CCl)c2C)no1`, the max response is -21.8% (inactive). For the compound `O=C(Nc1nnc(-c2ccc3c(c2)CCCC3)o1)c1c(F)cccc1F`, the max response is 0.764% (inactive). On to `CCN(CC)c1ccc(/C=C/C2=C3C=CC=CC3NC=C2)cc1` (centres undefined), for which the Potency was 18.4 µM (active). Consider `ClCc1nc2ccccc2n1Cc1ccccc1`, for which the Potency is 18.4 µM (active). For `O=C1CC(c2cc(Br)ccc2F)c2cc3c(cc2N1)CCC3` (centres undefined), the max response was -29.3% (inactive).

Take `Cn1ccnc1Sc1nc2ccccc2nc1NS(=O)(=O)c1ccccc1`: the max response was -9.48% (inactive). As to `N#Cc1c(C(F)(F)F)cc(-c2ccccc2)nc1SCc1nc(N)nc(N2CCOCC2)n1`, the Potency is 5.8 µM (active). Regarding `COCCN1C(=O)/C(=C/c2ccc(N3CCCC3)cc2)SC1=S`, the Potency is 4.61 µM (active). Same read-out and setting: with `C(=Cc1c[nH]c2ccccc12)c1ccc2ccccc2n1` the figure was 23.1 µM (active).

As to `CC1Cc2cc(S(=O)(=O)CCC(=O)NCc3ccc(Cl)cc3)ccc2N1C(=O)C1CC1` (centres undefined), the max response is -29.5% (inactive). Same read-out and setting: with `CC(=O)Nc1ccc(Nc2c3c4c(cccc4n(C)c2=O)C(=O)c2ccccc2-3)cc1` the figure was -27.5% (inactive); with `CCOC(=O)c1ccc(NC(=O)Cn2ncc(Cl)c(Cl)c2=O)cc1`, -29.1% (inactive). Regarding `CCOC(=O)/C(=C/C1=CC(=C/N(C)C)/C(=O)O1)C(C)=O`, the max response was -9.79% (inactive). Take `N#Cc1c(-c2ccc(F)cc2)c(-c2ccc(F)cc2)nn(CCO)c1=O`: the Potency was 7.04 µM (active).

In the case of `Cc1nonc1NC(=O)CSc1nc2c(C)cccc2cc1C#N`, the Potency was 18.4 µM (active).

As to `Cc1cc(C)c2nc(SCC(=O)N3CC(=O)Nc4ccccc43)c(C#N)cc2c1`, the Potency is 3.96 µM (active). The same measure, in the same setting: as for `CN(/N=C/c1ccc(-c2ccc([N+](=O)[O-])cc2)o1)c1ccccc1`, the figure is 0.731 µM (active).

For the compound `CCC(C)Sc1cccc(-c2nc3cc(C)ccn3c2NC2CCCCC2)c1` (centres undefined), the max response was -1.04% (inactive). Still for that read-out and setting: as for `COC(=O)c1sccc1NC(=S)Nc1cc(C)cc(C)c1`, the figure is -0.135% (inactive).

`CCOC(=O)C1CCCN(C(=O)c2ccc3nc(-c4cccc(OC)c4)oc3c2)C1` (centres undefined): the max response was -18.5% (inactive). Turning to `Nc1c(C(=O)Nc2ccc(F)cc2)sc2nc(-c3cccs3)cc(C(F)(F)F)c12`, the Potency is 1.64 µM (active). With `CO/N=C/c1ccc(OC)c(Oc2nc(OC)cc(OC)n2)c1`, the max response was -21.4% (inactive).

Regarding `O=[N+]([O-])c1ccc(N/N=C\c2cccn2-c2ccccc2)nc1`, the Potency was 14 µM (active).

Consider `CCC(=O)Nc1nonc1-c1nc2ccccc2n1Cc1ccccc1`, for which the max response was -26.4% (inactive).

Turning to `COCCCNC(=S)N/N=C/c1cccc(OC)c1O`, the max response was -1.71% (inactive). In the case of `CN(C)c1ccc(/C=C/c2ccnc3ccccc23)cc1O`, the Potency is 11.6 µM (active). Turning to `O=C(Cn1c(=O)n(Cc2ccco2)c(=O)c2sc3ccccc3c21)Nc1ccccc1C(F)(F)F`, the Potency is 14.6 µM (active).

With `CCN(CC)c1ccc2cc(-c3nc(-c4ccccc4)no3)c(=O)oc2c1`, the Potency was 3.66 µM (active). `CCCCCCNc1ccc(/C=C/c2ccnc3ccccc23)cc1`: the Potency was 18.4 µM (active). Regarding `CN(C)c1ccc(/C=C/c2nccc3ccccc23)cc1`, the Potency was 18.4 µM (active). For `CS(=O)(=O)N(CC(=O)N1CCN(Cc2ccccc2)CC1)c1ccccc1F`, the max response is 0.272% (inactive). Consider `O=[N+]([O-])c1cc(-c2nc(-c3ccccc3)no2)ccc1NCc1ccco1`, for which the Potency is 8.2 µM (active). In the case of `COC(=O)c1cc(Nc2nc3ccccc3nc2NS(=O)(=O)c2ccc(C)cc2)ccc1Cl`, the max response is -5.41% (inactive). With `Cc1cc(C)nc(-n2nc(C)cc2NC(=O)c2ccc(F)cc2F)n1`, the max response was -0.0521% (inactive). For `Cc1ccccc1-n1c(/C=C/c2c(C)n(C)c3ccccc23)nc2ccccc2c1=O`, the Potency is 8.2 µM (active). Take `O=C1/C(=C\c2ccc(O)c(O)c2)SC(=S)N1Cc1ccccc1`: the max response is -22.4% (inactive).
